Assay outcomes deposited in PubChem by several laboratories.
A selection: hits, their analogues and other compounds. The true share with any hit is near 4.5%.
Gli-Sufu antag – Gli-Sufu pathway antagonism; actives 0.74% (n = 340,000); inhibition, % at 5 µM; Sufu-KO-LIGHT fibroblasts, Gli luciferase reporter luminescence; AID 588413;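 active = inhibition above about 55%, limit read from the data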;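 also: 0% = DMSO-treated cells and 100% = wells with medium but no cells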
Mdm2-MdmX inh – disrupts the human Mdm2-MdmX interaction. O15151+Q00987. actives 3% (n = 330,000). SaOS-2 split-luciferase Mdm2/MdmX complementation, luminescence. inhibition, % at 8 µM;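 active = inhibition of at least 50% at 8 µM in the primary screen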
Target sequence (O15151 whole entry, looked up): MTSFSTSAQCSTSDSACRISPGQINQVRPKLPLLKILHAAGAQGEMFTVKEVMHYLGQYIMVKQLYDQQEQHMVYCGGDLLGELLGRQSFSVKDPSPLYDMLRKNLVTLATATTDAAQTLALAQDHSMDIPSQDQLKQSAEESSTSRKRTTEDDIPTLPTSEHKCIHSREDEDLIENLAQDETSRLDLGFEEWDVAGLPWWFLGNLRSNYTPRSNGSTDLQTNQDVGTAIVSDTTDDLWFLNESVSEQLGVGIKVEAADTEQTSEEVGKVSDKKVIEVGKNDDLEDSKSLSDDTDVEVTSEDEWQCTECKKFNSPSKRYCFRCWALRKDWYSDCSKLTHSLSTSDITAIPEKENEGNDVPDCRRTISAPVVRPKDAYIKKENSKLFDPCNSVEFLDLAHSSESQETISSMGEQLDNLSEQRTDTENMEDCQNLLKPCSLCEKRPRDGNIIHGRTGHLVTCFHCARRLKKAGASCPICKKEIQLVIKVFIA
Target sequence (Q00987 whole entry, looked up): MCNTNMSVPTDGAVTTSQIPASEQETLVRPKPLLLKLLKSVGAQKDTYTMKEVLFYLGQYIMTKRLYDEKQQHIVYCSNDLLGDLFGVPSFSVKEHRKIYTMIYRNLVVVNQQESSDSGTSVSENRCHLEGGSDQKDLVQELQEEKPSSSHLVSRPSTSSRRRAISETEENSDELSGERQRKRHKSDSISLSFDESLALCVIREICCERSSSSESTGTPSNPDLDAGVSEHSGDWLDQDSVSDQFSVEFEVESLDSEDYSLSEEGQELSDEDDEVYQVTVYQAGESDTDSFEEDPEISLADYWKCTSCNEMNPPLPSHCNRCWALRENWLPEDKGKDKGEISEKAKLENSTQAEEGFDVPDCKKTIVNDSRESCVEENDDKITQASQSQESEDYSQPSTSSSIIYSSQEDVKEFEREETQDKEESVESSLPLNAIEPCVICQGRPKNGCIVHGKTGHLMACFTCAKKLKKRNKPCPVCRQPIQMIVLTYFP
Jurkat NFkB inh – lowers PMA/ionomycin-induced NF-kB signal in Jurkat cells; AID 435003; actives 0.53% (n = 330,000); inhibition, % at 4 µM; PMA/ionomycin-induced NF-kB luciferase reporter, luminescence; in the data active = inhibition above about 50%
CSC inhib – cancer stem cell inhibition. inhibition, % at 7.5 µM. actives 1.1% (n = 300,000). AID 2717. cancer stem cell-like cells viability, luminescence; in the data active = inhibition above about 75%; tested in HMLE shEcad cells
Beta cell apopt – beta cell apoptosis inhibition | INS-1E cytokine-induced death, ATP luminescence, 48 h; percent of positive-control rescue, neutral wells zero | protection from apoptosis, % (concentration not given with the values) | actives 0.8% (n = 300,000);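 active = Every replicate reaches about 75%, or at least half do and their mean reaches it too, limit read from the data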;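 also: 0% = cytokine-treated negative control wells and 100% = positive control rescue; higher means more ATP so stronger rescue from cytokine killing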
697 NFkB inh – lowers PMA/ionomycin-induced NF-kB signal in 697 B cells; 697 B-cell NF-kB luciferase reporter, 16 h; AID 435022; actives 0.33% (n = 330,000); inhibition, % at 4 µM; in the data active = inhibition above about 35%
Gli antag conf – confirmation of Gli-SUFU pathway antagonists. inhibition, % at 5 µM. Sufu-KO-LIGHT cells, Gli luciferase reporter, luminescence. shares compounds with Gli-Sufu antag. AID 602428. actives 40% (n = 2,500);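 active = mean inhibition at 5 µM reaching about 45%, limit read from the data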;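 also: plate controls were DMSO-treated cells for no effect and wells lacking cells for full effect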
SufuKO cytotox – cytotoxic in Gli-SUFU antagonist counter-screen | shares compounds with Gli-Sufu antag | Sufu-KO-LIGHT cells cytotoxicity, ATP luminescence | cytotoxicity, % at 5 µM | actives 32% (n = 2,500) | AID 651994;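 active = mean cytotoxicity at 5 µM above about 25%, limit read from the data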;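 also: cells exposed to compound overnight for roughly 16 to 18 hours; plate controls were DMSO wells with cells for no effect and medium without cells for full effect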
Wnt3a cs – inhibits Wnt3a reporter, counter-screen for Gli-SUFU antagonists; Wnt-LIGHT cells, Wnt3a-driven luciferase reporter, luminescence; AID 651995; shares compounds with Gli-Sufu antag; inhibition, % at 6.25 µM; actives 20% (n = 2,500);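 active = mean inhibition above about 25%, limit read from the data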
The depositor's hits bear a star; . = no result given.

SMILES | Gli-Sufu antag | Mdm2-MdmX inh | Jurkat NFkB inh | CSC inhib | Beta cell apopt | 697 NFkB inh | Gli antag conf | SufuKO cytotox | Wnt3a cs
COCC(C)n1c(C)cc(C(=O)COC(=O)c2n[nH]c3ccccc23)c1C (stereo not given) | 3 | 21 | -66 | -5 | -2 | -124 | . | . | .
O=C(Nc1cccc(C(=O)O)c1)/C(=C\c1ccc(F)cc1)NC(=O)c1ccco1 | -27 | 10 | 15 | . | -4 | 4 | . | . | .
O=C(CN(Cc1ccc(Br)cc1)S(=O)(=O)c1ccccc1)NCc1cccnc1 | -6 | -9 | -20 | -6 | -2 | -66 | . | . | .
O=C(CCc1nc2sc3c(c2c(=O)[nH]1)CCCC3)Nc1cccc(Cl)c1 | 70* | 22 | -3 | . | -20 | -1 | 27 | 6 | -11
CCOc1ccc(NC(=O)CCSc2nnc(C)s2)cc1 | 53 | -17 | 3 | -14 | 1 | 8 | 17 | -2 | 3
O=P(c1ccccc1)(c1ccccc1)c1cc(S(=O)(=O)O)ccc1O | 0 | 14 | -17 | 5 | -2 | 10 | . | . | .
S=C(Nc1ccc2nc(-c3ccccn3)c(-c3ccccn3)nc2c1)N1CCCCC1 | 54 | 11 | 6 | . | . | 14 | 31 | 11 | 3
CC1Cc2ccccc2N1C(=O)COC(=O)Cc1ccc(F)cc1 (stereo not given) | -9 | -10 | 2 | -1 | -1 | -2 | . | . | .
CN(C)c1ncnc2c1ccn2C1OC(CO)C(O)C1O (stereo not given) | 62* | . | . | . | . | . | 68* | 48* | 40*
COc1ccc(Nc2nc3ccccc3nc2NS(=O)(=O)c2cccs2)cc1 | 18 | 2 | 2 | 22 | . | 17 | . | . | .
CCNC(=S)Nn1cnc2ccccc21 | 4 | -15 | -5 | 1 | -5 | -10 | . | . | .
Cc1cc(C(=O)NNC(=O)c2c(-c3c(Cl)cccc3Cl)noc2C)no1 | -4 | 3 | -17 | -7 | 3 | 6 | . | . | .
O=C(NCCCN1CCOCC1)c1ccc(S(=O)(=O)Nc2ccccc2F)cc1 | 90* | -1 | -8 | 2 | -7 | -10 | 14 | 2 | -20
C[C@H](NC(=O)N1CCn2c1nc1ccccc12)C(=O)NCc1ccccc1 | -4 | 13 | 0 | -6 | -5 | 13 | . | . | .
CC(C)(C)NC(=O)CN(C(=O)CCC(=O)Nc1nccs1)c1cccc(C(F)(F)F)c1 | 55 | 29 | 9 | -18 | . | 1 | 27 | 16 | -17
Cc1ccccc1N1C(=O)c2cccc([N+](=O)[O-])c2C1=O | 65* | . | . | . | . | . | 18 | 5 | 14
O=C(CCC1CCCCC1)Nc1cccnc1 | 56* | -8 | -25 | 9 | -4 | 4 | 19 | -9 | -22
C=CCn1c(C)cc(C(=O)COC(=O)/C=C/c2c(C)nn(C3CCS(=O)(=O)C3)c2Cl)c1C (stereo not given) | 1 | 4 | 17 | -7 | -1 | -41 | . | . | .
Cc1ccc2nc3n(c(=O)c2c1)-c1ccccc1C(=O)NC3Cc1ccccc1 (stereo not given) | . | -18 | 7 | -8 | -3 | 19 | . | . | .
CC(C)C(C)(C#N)NC(=O)CSc1nnc(-c2ccncc2)n1Cc1ccccc1 (stereo not given) | 95* | -1 | -2 | 13 | 3 | -20 | 22 | 7 | -12
COc1cccc(Cn2c(NCc3ccco3)nc3c2c(=O)n(C)c(=O)n3C)c1 | 81* | 12 | 17 | 0 | 95* | -15 | 80* | 41* | 39*
Cn1c(CNC(=O)CNC(=O)c2ccccc2F)cc(=O)n(C)c1=O | 53 | -1 | 14 | -7 | -2 | -15 | 4 | 12 | -23
COc1ccc(/C(N)=N/OC(=O)c2cccc([N+](=O)[O-])c2)cc1OC | -61 | -2 | -60 | -2 | -6 | -47 | . | . | .
O=C(/C=C/c1ccccc1Cl)Nc1cccc(S(=O)(=O)NC2=NCCCCC2)c1 | 51 | 13 | -1 | . | -3 | -18 | 12 | 10 | -151
Cc1ccccc1C(=O)NC1CCN(CC(=O)NCc2ccccc2)CC1 | -7 | -23 | 3 | 27 | -1 | 7 | . | . | .
SMILES | Gli-Sufu antag | Mdm2-MdmX inh | Jurkat NFkB inh | CSC inhib | Beta cell apopt | 697 NFkB inh | Gli antag conf | SufuKO cytotox | Wnt3a cs
CC(C)n1c(-c2ccco2)csc1=Nc1cccnc1 | 50 | -8 | 18 | 13 | 34 | -55 | 51* | 25* | 18
CCCCc1c(O)c2cccc3c2n(c1=O)CCC3 | -2 | 10 | -11 | -7 | -4 | 1 | . | . | .
O=C(CSc1nc(=O)n2ccccc2n1)N1CCN(c2ccccc2)CC1 | -7 | 13 | -9 | -7 | -2 | -9 | . | . | .
O=S(=O)(c1cc(Br)ccc1Br)N1CCCCCC1 | 56* | 27 | 4 | -1 | . | 7 | 14 | 12 | 9
Cc1cc[n+](CC(=O)c2ccc3c(c2)OCCO3)cc1 | -2 | 18 | -5 | -5 | -7 | -1 | . | . | .
C=CCNC1=C(Cl)C(=O)c2ccccc2C1=O | 56* | 25 | -13 | 43 | 97* | -19 | 30 | 5 | 79*
CCn1cc(CNC(=O)c2ccc(OC3CCN(Cc4ccccn4)CC3)cc2)cn1 | 14 | 22 | 17 | -1 | 8 | -17 | . | . | .
COc1ccc(CCn2c(=N)c(C(=O)NCCN3CCOCC3)cc3c(=O)n4ccccc4nc32)cc1OC | -5 | 6 | -4 | -7 | -1 | 12 | . | . | .
COCc1ccc(C(=O)NC2CCCc3c2cnn3-c2cc(C)cc(C)c2)s1 (stereo not given) | 22 | 22 | 2 | . | . | -17 | . | . | .
Cc1ccc(C)c(NC(=O)CN(C)C(=O)c2ccc3[nH]c4c(c3c2)CC(C)CC4)c1 (stereo not given) | 29 | 2 | -2 | 26 | 0 | -13 | . | . | .
CC1CCN(S(=O)(=O)c2ccc(NC(=O)Cc3ccccc3)cc2)CC1 | 56* | 0 | 13 | 25 | -2 | -9 | 20 | 23 | -17
CCOC(=O)N1CCN(C(=O)c2ccc(CSc3ccc(Cl)cc3)cc2)CC1 | 58* | 20 | 27 | . | . | 13 | 48* | 17 | 0
CCN1CCCC1CNc1ncnc2c1[nH]c1ccc(Cl)cc12 (stereo not given) | 52 | 9 | -27 | 1 | -4 | -28 | 40 | 13 | -95
O=[N+]([O-])c1cccnc1SCc1ccccc1 | . | 15 | -9 | -18 | -7 | -5 | . | . | .
Cc1cc(=O)oc2c3c(cc(OCC(=O)NCC4CCC(C(=O)O)CC4)c12)OC(C)(C)CC3 (stereo not given) | 1 | 21 | -20 | 0 | -4 | 18 | . | . | .
CCCC(=O)N1CCN(S(=O)(=O)c2cc(Cl)ccc2OC)CC1 | 55* | 28 | -1 | -7 | -11 | 0 | 5 | 11 | -3
O=C(OCC(=O)N1CCc2ccccc21)[C@@H]1CC(O)CN1S(=O)(=O)c1ccc(Cl)cc1 (stereo not given in full) | -5 | 34 | 0 | -20 | -3 | 12 | . | . | .
